From PubChem BioAssay AID1654 (Sanford-Burnham Center for Chemical Genomics, 2009) come the findings set out here.

Out of some 290,000 compounds screened, about 1,500 (0.52%) were called active. Only a selection was taken, and actives are over-represented in it overall. Values without a mark were called inactive. Cut-off read from the data, not from the text of the source: active = inhibition above about 50%; inactive = the rest.

The target of the test is Dual specificity protein phosphatase 3 (Homo sapiens) (UniProt P51452). The experiment in a line: inhibition of human DUSP3 activity – biochemical, absorbance, uHTS, primary screen (AID 1654). Conditions: recombinant VHR phosphatase, pNPP absorbance, at 13.3 µM, stronger effect = higher value.
Dual specificity protein phosphatase 3 (Homo sapiens), sequence (P51452 whole entry, looked up): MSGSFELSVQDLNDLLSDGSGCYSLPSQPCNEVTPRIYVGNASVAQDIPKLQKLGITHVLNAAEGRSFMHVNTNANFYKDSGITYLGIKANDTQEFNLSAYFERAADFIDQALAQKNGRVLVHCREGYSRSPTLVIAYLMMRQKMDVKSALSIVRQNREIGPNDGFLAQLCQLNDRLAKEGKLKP
In general, inhibition refers to the relative decrease from the control value, in per cent. Turning to `CCOC(=O)c1ccc(NC(=O)c2nc[nH]c2C(=O)N[C@@H](CCCCNC(=O)OC(C)(C)C)C(=O)OC(C)(C)C)cc1`, the inhibition was 3.3%. Next, `CC(C)c1ccc(NC2CCCN(C(=O)c3ccncc3)C2)cc1` (stereo not given): 13.7%.

In the case of `CCN(CC)CCNC(=O)Cn1cnc2sc(C)c(S(=O)(=O)N3CCOCC3)c2c1=O`, the inhibition was 57.3% (active).

With `CC(Sc1nnc(-c2ccccc2F)n1C1CC1)C(N)=O` (stereo not given), the inhibition was 11.3%.

For `Cc1cc(C)c(S(=O)(=O)c2ccc(F)cc2C)c(=O)[nH]1`, the inhibition is -16.2%. Next, `CCCn1c(C(O)c2cc(OC)ccc2OC)nc2ccccc21` (stereo not given): 6.4%; `COc1ccccc1OCCNC(=O)CCNC(=O)c1ccccc1Cl`: -2.5%; `Cc1c(C(=O)NC(C)C2CC3CCC2C3)cccc1[N+](=O)[O-]` (stereo not given): 54.4% (active). As to `COc1cccc2cc(-c3cc(=O)oc4cc(C)c(O)cc34)oc12`, the inhibition is -16.6%. The same measure for `Cc1ccccc1NC(=O)CN1C(=O)N/C(=C\c2cccn2-c2cccc(C(=O)O)c2)C1=O`: 35.6%. The same measure for `Cc1ccc(CS(=O)(=O)CCC(=O)NC2CC2)cc1`: 9.9%; for `CCc1nnc(NC(=O)c2sc3nc(C)cc(COC)c3c2N)s1`: 3.9%. Next, `CCOc1ccccc1OCCCNCc1ccccc1`: 59.7% (active). For `COc1cccc2cc(C(=O)N(C)C)c(=O)oc12`, the inhibition was 18.2%. As for `CC(=O)N1CCN(CC(=O)Nc2ccc(C)c(F)c2)CC1`, the inhibition is 0.1%. As to `COc1cc(C(=S)NCc2ccccc2)cc(Br)c1O`, the inhibition is 25.9%. Next, `CC(=O)c1ccc(NC(=O)CCc2nnc3ccc(NCc4ccco4)nn23)cc1`: -9.1%.

As for `CCc1ccc2nc3sc(C(=O)Nc4nnc(CC)s4)c(N)c3cc2c1`, the inhibition is 52.7% (active).

Take `CCOC(=O)CC1COCCN1C(=O)c1cc(COc2ccc(F)c(F)c2)on1` (stereo not given): the inhibition is -31.1%. The same measure for `CCOc1ccccc1CN1CCN(C2CCC2)CC1CCO` (stereo not given): 6.5%. The same measure for `CCOc1ccc(NC(=O)CN2CCN(CC(=O)Nc3ccc(OC)cc3)CC2)cc1`: -3.3%; for `CC(C)c1ccc2c(c1)c(SC(C)(C)C)c(CC(C)(C)C(=O)O)n2Cc1ccc(Cl)cc1`: -1.6%; for `CCC(C)c1ccccc1NC(=O)CN(C)CC(=O)Nc1ccccc1SC` (stereo not given): -2.9%.

As for `CCOc1ccc(CN2CCN(CCCc3ccccc3)C(CCO)C2)cc1` (stereo not given), the inhibition is 8.1%. The same measure for `C/C(=N/O)c1ccc(N2C(=O)C3C4C=CC(C3C2=O)C2C3C(=O)N(c5ccc(/C(C)=N/O)cc5)C(=O)C3C42)cc1` (stereo not given): -7.1%. The same measure for `CC(=O)N1c2ccc(S(=O)(=O)N3CCC(C(=O)NCc4ccc(F)cc4)CC3)cc2CC1C` (stereo not given): 34.4%; for `Cc1cccc(N2CCN(C(C)C(=O)N3CCc4ccccc43)CC2)c1C` (stereo not given): 52.9% (active). Regarding `Cc1cc(C)cc(NC(=O)C2CCCN2S(=O)(=O)c2cccc3cccnc23)c1` (stereo not given), the inhibition was -42.1%. Next, `COCC1CCN(C(=O)C2CCC(=O)N(CC3CCCCC3)C2)CC1` (stereo not given): 6.5%; `COc1ccc(CCNC(=O)C2CCCN(S(=O)(=O)c3ccc(OC)cc3)C2)cc1` (stereo not given): -35.9%.

In the case of `CCC(=O)Nc1ccc(-c2ccc(N3CCCCC3)nn2)cc1`, the inhibition is -19.8%. The same measure for `CC(=O)Nc1ccc(NC(=O)CSc2nnnn2-c2ccccc2F)cc1`: 30%; for `O=C(COc1ccc(Br)cc1F)NC1CCN(Cc2ccccc2)CC1`: 4.7%; for `COc1ccc(CCNS(=O)(=O)c2ccc(F)cc2)cc1OC`: 2.8%. Next, `CCn1c(=S)sc2c(=O)n(CC(=O)Nc3ccc(OC)cc3)c(C)nc21`: 57.9% (active); `COc1ccc(CN(C)C(=O)c2cc(-c3ccc(C)cc3C)nc3ccccc23)c(OC)c1OC`: -8.1%. Next, `Cn1nnc(NC(=S)NC(=O)c2ccccc2)n1`: 8.5%; `O=C(NCc1ccco1)C1CCCN(S(=O)(=O)c2cccc3nonc23)C1` (stereo not given): 3.6%; `COCCN(C(=S)Nc1cccc(Cl)c1C)C(C)c1ccco1` (stereo not given): 19.1%. As to `Cc1ccc(CSc2nnc(-c3cnccn3)n2C)cc1`, the inhibition was 21.3%. Next, `CSc1ncccc1C(=O)OCC(=O)N1CCOCC1`: 39.8%. The same measure for `COc1ccc(-c2cc(C(=O)n3cnc4ccccc43)c3ccccc3n2)cc1`: 51.6% (active); for `CCOC(=O)c1c(N)sc(C(C)=O)c1C`: 17.4%; for `O=C(O)C1=NN(c2c(F)c(F)cc(F)c2F)C(=O)CC1`: -11.9%. `COc1cc(C(=O)N2CCN(C3CCC(C)CC3)CC2)cc(OC)c1OC` (stereo not given): the inhibition was 16.6%. The same measure for `CCc1ccc(N2CC(C(=O)Nc3ccc(S(=O)(=O)Nc4nccs4)cc3)CC2=O)cc1` (stereo not given): -2.6%. Next, `CCc1ccc(NC(=O)CN2CCC(C(=O)c3ccc(OC)cc3)CC2)cc1`: 52% (active); `Cc1sc2ncn(CC(=O)NCCN(C)C)c(=O)c2c1S(=O)(=O)N1CCC(C)CC1`: 5.1%; `O=C(C(NS(=O)(=O)c1cccc2nsnc12)c1ccccc1)N1CCN(c2ccccc2)CC1` (stereo not given): -12.8%. Next, `CCOc1ncccc1C(=O)N(CC)CC(=O)Nc1ccc(NC(C)=O)cc1`: 1.3%.

On to `CCc1ccccc1NC(=O)/C(=C/c1ccccc1)c1ccccc1`, for which the inhibition is -11.5%. Next, `CN(C(=O)C1CCN(c2ncnc3c2nc2n3CCCCC2)CC1)C1CCCCC1`: 21.1%. The same measure for `COc1ccc(NC(=O)C2CCCN(S(=O)(=O)c3cccc4cccnc34)C2)cc1OC` (stereo not given): 23.6%. Next, `CN(C(=O)COC(=O)CNC(=O)C12CC3CC(CC(C3)C1)C2)c1ccccc1`: 14.5%; `CC(=O)c1ccc(S(=O)(=O)NCc2nnnn2-c2ccccc2)cc1`: -9.1%; `CC(C)Oc1ccc(C(CC(=O)N2CCOCC2)C(C)C)cc1` (stereo not given): 53% (active).

Consider `CNC(=O)COC(=O)c1cc(-c2ccc(OC)cc2)nc2ccccc12`, for which the inhibition was 11%. `CCn1cc(S(=O)(=O)c2cccc(C)c2)c(=O)c2cc(F)c(N3CCN(C)CC3)cc21`: the inhibition was 5.7%. The same measure for `O=C(N1CCCCC1)N1CCN(C(=O)N2CCCCC2)CC1`: 17.7%; for `Cc1cc(C)nc(NNC2=CC(=O)CC(C)(C)C2)n1`: 51.3% (active).
